Experimental data: PubChem BioAssay (NCATS)
Inconclusive results are not listed. Activity calls are given as the source filed them. Calls follow the shape of the dose curve; as a rule, active = well fitted curve in the direction sought with a large enough effect; inconclusive = small, poorly fitted or top-dose-only effect, or another doubt; inactive = no such curve, though single readings can be large; an effect the other way counts as inactive or inconclusive.

Tests used:
[1] = qHTS of pediatric cancer cell lines to identify multiple opportunities for drug repurposing: Primary screen for BT-37 cells (AID 1347094)
Procedure, shortened: (§1)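 Readout: CellTiter-Glo luminescence, 48 h treatment. Controls DMSO (neutral) and bortezomib 2.3 µM final (positive). Potency and efficacy taken from primary-screen concentration-response curves.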

[2] = qHTS of pediatric cancer cell lines to identify multiple opportunities for drug repurposing: Primary screen for NB-EBc1 cells (AID 1347095)
Procedure, shortened: as §1

[3] = qHTS of pediatric cancer cell lines to identify multiple opportunities for drug repurposing: Primary screen for U-2 OS cells (AID 1347096); also: nearly all actives have a fitted effect of over 50% in size
Procedure, shortened: (§2)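 Cells (500-1,000/well) in growth media were settled 5 h at 37 degrees C, then given compounds for 48 h. Viability was read as CellTiter-Glo luminescence. Primary runs used MIPE at 11 points (0.78 nM-46 µM) and NPC at 8 points (0.59 nM-46 µM); follow-ups used 11 points.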

[4] = qHTS of pediatric cancer cell lines to identify multiple opportunities for drug repurposing: Primary screen for Saos-2 cells (AID 1347097); also: nearly all actives have a fitted effect of over 40% in size
Procedure, shortened: as §1

[5] = qHTS of pediatric cancer cell lines to identify multiple opportunities for drug repurposing: Primary screen for SK-N-SH cells (AID 1347098); also: nearly all actives have a fitted effect of over 65% in size
Procedure, shortened: (§3)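 Cells (500-1,000/well) rested 5 h, then received compounds for 48 h; metabolically active cells were measured by CellTiter-Glo luminescence. Final concentrations spanned up to 46 µM (MIPE, 11-point) or 0.59 nM-46 µM (NPC, 8-point) in primary screens, 11-point in follow-ups.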

[6] = qHTS of pediatric cancer cell lines to identify multiple opportunities for drug repurposing: Primary screen for NB1643 cells (AID 1347099); also: nearly all actives have a fitted effect of over 50% in size
Procedure, shortened: as §1

[7] = qHTS of pediatric cancer cell lines to identify multiple opportunities for drug repurposing: Primary screen for BT-12 cells (AID 1347101); also: nearly all actives have a fitted effect of over 25% in size
Procedure, shortened: as §3

[8] = qHTS of pediatric cancer cell lines to identify multiple opportunities for drug repurposing: Primary screen for Rh18 cells (AID 1347102); also: nearly all actives have a fitted effect of over 65% in size
Procedure, shortened: as §2

[9] = qHTS of pediatric cancer cell lines to identify multiple opportunities for drug repurposing: Primary screen for OHS-50 cells (AID 1347103); also: nearly all actives have a fitted effect of over 40% in size
Procedure, shortened: as §3

[10] = qHTS of pediatric cancer cell lines to identify multiple opportunities for drug repurposing: Primary screen for RD cells (AID 1347104); also: nearly all actives have a fitted effect of over 55% in size
Procedure, shortened: as §1

[11] = qHTS of pediatric cancer cell lines to identify multiple opportunities for drug repurposing: Primary screen for MG 63 (6-TG R) cells (AID 1347105); also: nearly all actives have a fitted effect of over 50% in size
Procedure, shortened: as §1

[12] = qHTS of pediatric cancer cell lines to identify multiple opportunities for drug repurposing: Primary screen for control Hh wild type fibroblast cells (AID 1347106); also: nearly all actives have a fitted effect of over 55% in size
Procedure, shortened: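 Viability after 48 h compound treatment at 37C, 500-1,000 cells/well, read as ATP luminescence with CellTiter-Glo. Primary screens used 11-point (MIPE, 0.78 nM-46 µM) or 8-point (NPC, 0.59 nM-46 µM) final concentrations; follow-up screens used 11-point dilutions.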

[13] = qHTS of pediatric cancer cell lines to identify multiple opportunities for drug repurposing: Primary screen for Rh30 cells (AID 1347107); also: nearly all actives have a fitted effect of over 75% in size
Procedure, shortened: as §2

[14] = qHTS of pediatric cancer cell lines to identify multiple opportunities for drug repurposing: Primary screen for Rh41 cells (AID 1347108); also: nearly all actives have a fitted effect of over 70% in size
Procedure, shortened: as §1

[15] = qHTS of pediatric cancer cell lines to identify multiple opportunities for drug repurposing: Confirmatory screen for NB1643 cells (AID 1347109); also: nearly all actives have a fitted effect of over 45% in size
Procedure, shortened: as §2

[16] = qHTS of pediatric cancer cell lines to identify multiple opportunities for drug repurposing: Confirmatory screen for SK-N-MC cells (AID 1347111);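 also: cells exposed to compound for 48 h before the readout; nearly all actives have a fitted effect of over 70% in size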
Procedure, shortened: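 Metabolically active cells were quantified by ATP-dependent luminescence (CellTiter-Glo, 15 min at room temperature) following 48 h treatment. Cells had been plated at 500-1,000 per well and settled for 5 h beforehand.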

[17] = qHTS of pediatric cancer cell lines to identify multiple opportunities for drug repurposing: Confirmatory screen for BT-12 cells (AID 1347112); also: nearly all actives have a fitted effect of over 55% in size
Procedure, shortened: as §2

[18] = qHTS of pediatric cancer cell lines to identify multiple opportunities for drug repurposing: Confirmatory screen for LAN-5 cells (AID 1347113); also: nearly all actives have a fitted effect of over 65% in size
Procedure, shortened: as §2

[19] = qHTS of pediatric cancer cell lines to identify multiple opportunities for drug repurposing: Primary screen for LAN-5 cells (AID 1347100)
Procedure, shortened: as §2

Measured: Potency
Potency is read from the fitted curve at half-maximal effect.

CN(C)c1ccc(C(=O)NCCCCCCC(=O)NO)cc1
active: [1] 153 nM | [2] 469 nM | [3] 1180 nM | [4] 118 nM | [5] 2410 nM | [6] 296 nM | [7] 1530 nM | [8] 93.5 nM | [9] 344 nM | [10] 2090 nM | [11] 2350 nM | [12] 3720 nM | [13] 2350 nM | [14] 935 nM | [15] 1170 nM | [16] 1040 nM | [17] 13100 nM | [18] 1850 nM

CN1[C@H]2CC(OC(=O)[C@@H](CO)c3ccccc3)C[C@H]1[C@H]1O[C@H]12 (stereo not given in full)
inactive: [1] | [2] | [3] | [4] | [5] | [19] | [7] | [8] | [10] | [11] | [12] | [13] | [14]

Cc1noc(-c2ccc(CSCCC(=O)O)cc2)c1NC(=O)OC(C)c1ccccc1Cl (stereo not given)
inactive: [1] | [2] | [3] | [4] | [5] | [19] | [7] | [8] | [9] | [10] | [12] | [13]

CC(C)C[C@H](NC(=O)[C@@H](NC(=O)c1cccc(-c2ccccc2)n1)[C@@H](C)O)B(O)O
active: [1] 96.8 nM | [2] 83.3 nM | [3] 148 nM | [4] 5900 nM | [5] 60.7 nM | [19] 33.2 nM | [7] 68.5 nM | [8] 46.9 nM | [9] 432 nM | [10] 118 nM | [11] 29.6 nM | [12] 209 nM | [13] 372 nM | [14] 93.5 nM | [15] 82.7 nM | [16] 14.7 nM | [17] 82.7 nM | [18] 36.9 nM

O=C1NC(O)CCN1[C@@H]1O[C@H](CO)[C@H](O)[C@H]1O (stereo not given in full)
inactive: [1] | [2] | [3] | [4] | [5] | [19] | [7] | [8] | [10] | [11] | [12] | [13]

COc1cc(OC)c(NC(=O)Nc2cc(C)on2)cc1Cl
inactive: [1] | [2] | [3] | [4] | [5] | [19] | [7] | [8] | [10] | [11] | [12] | [13]
